# Measurements reported in PubChem BioAssay (NCI).
# The panel holds about 83,000 compounds, 20% with a hit somewhere; the sample as a whole holds those more often.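 Activity criterion: percent growth below 10, measured after cells in 96-well plates were exposed to a single compound concentration for 48 hours.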 Unmarked numbers belong to inactive results. Activity calls are given as the source filed them.
# Columns and labels:
# Test in all cases: NCI-60 one-dose screen, 48 h (100 = growth as untreated, 0 = no growth, -100 = all killed)
# Details in all cases: 10 µM unless noted
# HCT-15 colon = tested on: HCT-15 colon
# HT29 colon = tested on: HT29 colon
# SNB-75 CNS = tested on: SNB-75 CNS
# SNB-19 CNS = tested on: SNB-19 CNS
# U251 CNS = tested on: U251 CNS
# PC-3 prostate = tested on: PC-3 prostate
# SK-MEL-5 melanoma = tested on: SK-MEL-5 melanoma
# UACC-62 melanoma = tested on: UACC-62 melanoma
# LOX IMVI melanoma = tested on: LOX IMVI melanoma
# SK-MEL-28 melanoma = tested on: SK-MEL-28 melanoma
# SK-MEL-2 melanoma = tested on: SK-MEL-2 melanoma
# EKVX NSCLC = tested on: EKVX NSCLC
# SN12C renal = tested on: SN12C renal
# UO-31 renal = tested on: UO-31 renal
# TK-10 renal = tested on: TK-10 renal
# ACHN renal = tested on: ACHN renal
# CAKI-1 renal = tested on: CAKI-1 renal
# A498 renal = tested on: A498 renal
# CCRF-CEM leukemia = tested on: CCRF-CEM leukemia
# MOLT-4 leukemia = tested on: MOLT-4 leukemia
Compound,growth (HCT-15 colon),growth (HT29 colon),growth (SNB-75 CNS),growth (SNB-19 CNS),growth (U251 CNS),growth (PC-3 prostate),growth (SK-MEL-5 melanoma),growth (UACC-62 melanoma),growth (LOX IMVI melanoma),growth (SK-MEL-28 melanoma),growth (SK-MEL-2 melanoma),growth (EKVX NSCLC),growth (SN12C renal),growth (UO-31 renal),growth (TK-10 renal),growth (ACHN renal),growth (CAKI-1 renal),growth (A498 renal),growth (CCRF-CEM leukemia),growth (MOLT-4 leukemia)
CCc1cccc2c1S/C(=C/c1ccc(Cl)cc1)C2=O,92.5%,105%,73.3%,95.1%,99.2%,88.6%,99.4%,88.6%,93.8%,110%,105%,95%,90.5%,70.7%,170%,91.3%,87.3%,113%,98%,88.8%
CC(=O)OC[C@H]1OC(Sc2sc(C(=O)c3ccc(Br)cc3)c(N)c2-c2nc3ccccc3s2)[C@H](OC(C)=O)[C@@H](OC(C)=O)[C@H]1OC(C)=O (stereo not given in full),99.7%,106%,74.5%,87.4%,96.2%,70.8%,36.3%,60.4%,96.8%,104%,112%,80.5%,95.1%,61.4%,128%,90.5%,67.6%,36.1%,85.5%,79.3%
O=C(CSc1nccc(Nc2ccc(S(=O)(=O)Nc3nccs3)cc2)n1)c1ccc(C(F)(F)F)cc1,103%,106%,91.5%,93.2%,86.6%,93.2%,95.1%,93.2%,99.2%,108%,102%,94.4%,102%,69.2%,112%,100%,90.1%,109%,108%,112%
CCc1nnc(NC(=O)c2nnn(-c3ccccc3)c2-c2ccco2)s1,51.5%,109%,89.6%,93.9%,84%,64.7%,83.2%,86.5%,89%,95.1%,108%,84.7%,96.4%,87.4%,115%,94.5%,92.1%,42.7%,77.8%,93.7%
c1cc2nc(-c3cn[nH]c3)c3c(c2cc1-c1cn[nH]c1)C1CCC3C1 (stereo not given),47.2%,81.8%,-1.68% (active),78.9%,72%,62.3%,60.2%,59.6%,69.1%,73.7%,92.4%,46.3%,66%,40.3%,97.4%,44.9%,28.3%,-6.11% (active),69%,63%
NC(=O)C1(Nc2ccc(Br)cc2)CCCC1,107%,102%,93.2%,105%,97.5%,94.3%,103%,96.4%,103%,106%,101%,92%,102%,86.3%,104%,101%,103%,99.8%,99.8%,99%
COc1ccc(CN2c3ccccc3CCc3ccccc32)cc1F,24.9%,1.59% (active),23.2%,39%,21.1%,24.1%,19.8%,24.8%,50.2%,50.8%,27.2%,41.1%,39.1%,43.2%,62.7%,35.6%,29.7%,-6.65% (active),4.49% (active),16.2%
COc1ccc2sc3c(NCCCN(C)C)nc4ccccc4c3c(=O)c2c1,50.2%,-47.5% (active),53.5%,71.4%,-1.18% (active),63%,66.4%,77.3%,-100% (active),-73.1% (active),95.9%,70%,72.3%,48.4%,78%,69.9%,63%,17.4%,4.23% (active),-16.2% (active)
Cc1ccc(-c2nc3c(c(-c4ccccc4)nn3-c3ccccc3)c(-c3ccc(O)cc3)c2C#N)cc1,28.8%,107%,40.5%,69.1%,41.6%,34.3%,77.6%,63.7%,12.2%,67.1%,78.7%,74.5%,53.7%,39.4%,38.3%,67.6%,50.4%,44.2%,39.1%,40.5%
O=C1NC(=O)C(Cn2cnc3ccccc32)N1 (stereo not given),101%,105%,85.7%,95.5%,101%,95%,101%,98.5%,97.8%,104%,107%,100%,98.6%,92.6%,99.6%,99.8%,101%,76.6%,102%,99.6%
COc1ccc(C(=O)COC(=O)[C@H](C[Se][Se]C[C@H](NC(=O)c2ccc(Br)cc2F)C(=O)OCC(=O)c2ccc(OC)cc2)NC(=O)c2ccc(Br)cc2F)cc1,-30.7% (active),10.7%,-95.6% (active),-38.1% (active),-85.3% (active),-63.8% (active),-8.07% (active),-89.5% (active),-50.8% (active),-74.5% (active),-93.8% (active),-69.4% (active),-79.9% (active),-95.4% (active),-79.6% (active),-86.9% (active),-83.2% (active),-23.8% (active),-25.4% (active),-1.84% (active)
CCOC(=O)c1nc(Nc2ccc(C(C)=O)cc2)sc1C,96.8%,97.5%,89.7%,95.9%,101%,99.5%,100%,95.1%,99.9%,102%,106%,97.8%,104%,91.8%,97.9%,101%,94.7%,75.1%,99.9%,97.8%
C=C1C(=O)O[C@H]2[C@H]1CC/C(COC(=O)C(C)c1ccc(CC(C)C)cc1)=C\CC[C@@]1(C)O[C@@H]21 (stereo not given in full),-56.1% (active),-54.1% (active),56.6%,64.1%,1.42% (active),16.4%,7.78% (active),6.52% (active),-89.1% (active),5.16% (active),36.7%,46.2%,35.2%,-87.6% (active),62%,-94.6% (active),79.1%,92.7%,4.97% (active),-3.37% (active)
O=c1ccc(N=Nc2ccc([N+](=O)[O-])cc2)ccc1O,13.2%,25.9%,30.7%,19%,17.4%,34.2%,9.1% (active),15.2%,3.95% (active),41.1%,28.1%,5.14% (active),4.86% (active),17.1%,47.9%,16.5%,20.2%,103%,34.5%,18.6%
COc1ccc(/C=N/Nc2cc(=O)[nH]c3ccc(C)cc23)cc1,87.9%,94.7%,108%,95.2%,97.1%,79.1%,69%,89.4%,91.5%,101%,81.7%,82%,88.3%,75.7%,116%,92.2%,93.1%,87.8%,88%,79%
